The text below walks through data of PubChem BioAssay (NCI).

What all share (test): NCI-60 one-dose screen, 48 h (100 = growth as untreated, 0 = no growth, -100 = all killed)
Common to all, as to details: 10 µM

For test [1], the system named is HT29 colon.
The subject of test [2] is SNB-75 CNS.
Test [3] concerns SNB-19 CNS.
Test [4] concerns U251 CNS.
In test [5] the test system is PC-3 prostate.
Test [6] deals with SK-MEL-5 melanoma.
Test [7] deals with UACC-62 melanoma.
Test [8] has as its system LOX IMVI melanoma.
Test [9] concerns SK-MEL-28 melanoma.
Test [10] relates to SK-MEL-2 melanoma.
In test [11] the test system is SN12C renal.
In test [12] the test system is UO-31 renal.
The subject of test [13] is TK-10 renal.
Test [14] deals with ACHN renal.
The subject of test [15] is A498 renal.
Test [16] relates to CCRF-CEM leukemia.
In test [17] the test system is MOLT-4 leukemia.
Test [18] has as its system SR leukemia.
Test [19] deals with CAKI-1 renal.

Molecules are shown by their SMILES. Compounds without any hit were thinned out: in the full panel of roughly 83,000, 20% have a hit.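 Compound tested at a single concentration for 48 hours in 96-well plates; a percent growth value below 10 was scored as active.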 A number with no mark means an inactive call. Active and inactive are the calls of the source.

In the case of `O=C(O)CC(Cl)C(Cl)CC(=O)O` (configuration not stated), the growth in test [1] is 101%; in [2] it was 103%; in test [3], 103%; in test [4], 98.6%; in test [5], 98.1%; in test [6], 108%. Also, the growth in [7] is 100%; in test [8], 94%; in test [9], 107%; in test [10], 107%; in test [11] it was 102%; in test [12] it was 81.1%. For the same compound, the growth in test [13] is 95.7%; in test [14] it was 103%; in test [15] it was 105%; in test [16] it was 89.9%; in test [17], 97.1%; in test [18], 0.349% (active).
Turning to `c1ccc(CO[C@H]2CO[C@H]3[C@@H]2OC[C@H]3OCc2ccccc2)cc1`, the growth in test [1] was 107%; in [2], 111%; in test [3], 101%; in test [4], 104%; in test [5], 90.6%; in [6], 101%. The growth is 95.9% in test [7]; 98.4% in test [8]; 105% in [9]; 104% in test [10]; 102% in [11]; 72.1% in [12]. Further, the growth was 101% in test [13]; 101% in test [14]; 110% in test [15]; 99.2% in test [16]; 95.2% in test [17]; 94.6% in test [18].
With `COc1cc2cc3c(nc2cc1OC)CCN3Cc1ccc(NC(=O)c2ccc(Cl)c(C(F)(F)F)c2)cc1`, the growth in test [1] was 105%; in test [2] it was 61.7%; in test [3] it was 86.6%; in [4], 84.6%; in test [5], 69.6%; in test [6], 85%. Moreover, the growth in [7] is 79.9%; in test [8], 89.9%; in [9], 97.9%; in test [10] it was 108%; in [11], 91.3%; in [12], 71.9%. Moreover, the growth is 131% in test [13]; 84.7% in [14]; 130% in test [15]; 91% in test [16]; 56.8% in test [17]; 70.6% in [18].
Regarding `COc1cc(-c2cc(/C=C/C(=O)c3ccc(Cl)c(Cl)c3)[nH]n2)cc(OC)c1OC`, the growth in [1] was 58.3%; in test [2], 75.4%; in test [3] it was 68%; in test [4] it was 43.8%; in test [5], 55%; in test [6], 84.1%. The growth in [7] is 81.6%; in test [8], 29.6%; in [9], 96.1%; in test [10] it was 86.7%; in test [11], 64.3%; in test [12], 54.1%. Also, the growth in test [14] was 81.5%; in test [19], 82.9%; in test [15], 70.6%; in [16], 3% (active); in [17] it was 54.4%; in test [18], -6.68% (active).
With `Cc1ccc(Nc2cc(C)nc(NCCCNc3ccnc4cc(Cl)ccc34)n2)cc1`, the growth in [1] is -87.2% (active); in [2] it was -98.5% (active); in test [3], -24.9% (active); in test [4] it was -99.2% (active); in test [5], -38.4% (active); in test [6] it was -100% (active). Also, the growth was -92.9% (active) in [7]; -82.7% (active) in [8]; -100% (active) in [9]; -97% (active) in test [10]; -81% (active) in [11]; -95% (active) in test [12]. Also, the growth was -94.7% (active) in test [13]; -98.2% (active) in test [14]; -59.4% (active) in test [15]; -27.8% (active) in test [16]; -47.6% (active) in test [17].
For the compound `COc1ccc(-c2nc(-c3nc4ccc(OC)cc4[nH]3)cc3c2[nH]c2ccccc23)cc1`, the growth was 17.4% in [1]; 67.3% in [2]; 37.5% in [3]; 14.3% in test [4]; 25.8% in test [5]; 49.9% in test [6]. The growth in [7] is 50%; in test [8] it was 27.2%; in test [9] it was 47.7%; in test [10] it was 11.2%; in [11], 20.7%; in [12] it was 8.19% (active). Besides, the growth was 31.9% in test [14]; 0.0135% (active) in test [19]; 46.3% in test [15]; 11% in test [16]; 47.3% in test [17]; 33.6% in test [18].
